The source of these data is PubChem BioAssay (EPA / NIEHS).

Values joined by “and” are separate entries in the source; they are usually repeats but may differ in a detail not shown here. Equal values may be shown once. The source holds several records for some structures; these can differ, active in one and inactive in another. Active and inactive are the calls of the source. The calls were made as follows: active = hit-call score of the fitted dose curve at least 0.9, where 1 is the maximum; inactive = score below 0.9.

Read-out in test [1]: Interleukin-8 (IL8), CXCL8 (gene 3576)
The test is described as follows: BSK_MyoF_IL8: BioMAP Diversity Plus: MyoF Assay for Interleukin-8 (IL8) Biomarker Activity (AID 2284261). The settings on record: primary human lung fibroblasts. The procedure, abridged: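 IL-8 quantified by ELISA after 24 h compound exposure of primary human lung fibroblasts. SRB staining of parallel cultures flagged cytotoxicity; DMSO served as baseline.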

Read-out in a further test: Decorin, DCN (gene 1634)
The test is described as follows: BSK_MyoF_Decorin: BioMAP Diversity Plus: MyoF Assay for Decorin Biomarker Activity (AID 2284265). Particulars: primary human lung fibroblasts. The procedure, abridged: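 Decorin protein was quantified by ELISA 24 h after chemical addition to primary human lung fibroblasts and analysed as increase over DMSO. Cytotoxicity was tracked in parallel cultures by SRB total-protein staining read at 560 nm.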

Test [2] in a line: BSK_MyoF_SRB: Viability Assessment in the BioMAP Diversity Plus: MyoF Assay (AID 2284267).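 Also: total protein by SRB absorbance in parallel cultures as cytotoxicity measure.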 Particulars: primary human lung fibroblasts. A digest of the protocol:
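Read-out is SRB absorbance at 560 nm, reflecting total protein in parallel lung fibroblast cultures harvested 24 h after compound addition. Cells were TCA-fixed (10%) and stained with 0.1% SRB; activity is referenced to DMSO.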

Read-out in test [3]: Matrix Metallopeptidase 1 (MMP1), MMP1 (gene 4312)
The test is described as follows: BSK_MyoF_MMP1: BioMAP Diversity Plus: MyoF Assay for Matrix Metallopeptidase 1 (MMP1) Biomarker Activity (AID 2284268). The settings on record: primary human lung fibroblasts. A digest of the protocol:
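Human lung fibroblasts (MyoF system) exposed to chemical for 24 h in 96-well format; MMP1 biomarker quantified by ELISA, with activity fitted in the positive direction relative to DMSO baseline.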

Read-out in test [4]: TIMP metallopeptidase inhibitor 1 (TIMP1), TIMP1 (gene 7076)
The test is described as follows: BSK_MyoF_TIMP1: BioMAP Diversity Plus: MyoF Assay for TIMP metallopeptidase inhibitor 1 (TIMP1) Biomarker Activity (AID 2284269). The settings on record: primary human lung fibroblasts. A digest of the protocol:
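TIMP-1 levels were determined by ELISA in human lung fibroblasts treated for 24 h. DMSO served as negative control and baseline for upward curve fitting.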

Read-out in test [5]: Intercellular Adhesion Molecule 1 (ICAM1), ICAM1 (gene 3383)
Briefly: BSK_BF4T_ICAM1: BioMAP Diversity Plus: BF4T Assay for Intercellular Adhesion Molecule 1 (ICAM1) Biomarker Activity (AID 2284260). The settings on record: primary human bronchial epithelial cells with fibroblasts. The procedure, abridged:
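Co-culture of human bronchial epithelial cells and dermal fibroblasts exposed 24 h to chemical; cell-surface ICAM-1 quantified by ELISA. Parallel SRB total-protein staining assessed cytotoxicity; activity fitted relative to DMSO.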

Read-out in test [6]: Matrix Metallopeptidase 3 (MMP3), MMP3 (gene 4314)
Briefly: BSK_BF4T_MMP3: BioMAP Diversity Plus: BF4T Assay for Matrix Metallopeptidase 3 (MMP3) Biomarker Activity (AID 2284271). Particulars: primary human bronchial epithelial cells with fibroblasts. The procedure, abridged: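 Co-culture of human bronchial epithelial cells and dermal fibroblasts dosed 24 h; MMP-3 measured by ELISA, positive-direction fit versus DMSO. Cytotoxicity tracked by SRB total-protein staining (560 nm) in parallel cultures.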

Read-out in test [7]: Tissue plasminogen activator (tPA), PLAT (gene 5327)
The test is described as follows: BSK_BF4T_tPA: BioMAP Diversity Plus: BF4T Assay for Tissue plasminogen activator (tPA) Biomarker Activity (AID 2284272). The settings on record: primary human bronchial epithelial cells with fibroblasts. A digest of the protocol: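 tPA level quantified by ELISA at 24 h post-treatment in bronchial epithelial/dermal fibroblast co-cultures, gain of signal scored against DMSO baseline. Parallel cultures stained with 0.1% SRB (560 nm) to flag overt cytotoxicity.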

Read-out in test [8]: Plasminogen Activator Inhibitor-1 (PAI1), SERPINE1 (gene 5054)
Briefly: BSK_BF4T_PAI1: BioMAP Diversity Plus: BF4T Assay for Plasminogen Activator Inhibitor-1 (PAI1) Biomarker Activity (AID 2284273). The settings on record: primary human bronchial epithelial cells with fibroblasts. The procedure, abridged: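 Co-culture of human bronchial epithelial cells and dermal fibroblasts exposed to compound for 24 h. PAI-1 measured by ELISA; activity fitted in positive direction versus DMSO. Parallel SRB staining assessed overt cytotoxicity.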

Test [9] in a line: BSK_BF4T_SRB: Viability Assessment in the BioMAP Diversity Plus: BF4T Assay (AID 2284274). The settings on record: primary human bronchial epithelial cells with fibroblasts. The procedure, abridged: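 Co-culture of human bronchial epithelial cells and dermal fibroblasts (BioMAP BF4T) exposed 24 h. Total protein by sulforhodamine B staining (0.1% SRB after 10% TCA fixation, 560 nm) in parallel cultures; fitted vs DMSO.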

As a reminder, the AC50 is the concentration at which the activity in the assay is half-maximal. As for `CC(C)(C)c1ccccc1OP(=O)(Oc1ccccc1)Oc1ccccc1`, the outcome was “inactive” in test [1] and “inactive” in the test with Decorin, DCN (gene 1634). Besides, the AC50 is 20 µM (active) in test [2], 5.26 µM (active) in test [3] and 26.8 µM (active) in test [4].
As to `N#Cc1c(-c2ccc(Cl)cc2)[nH]c(C(F)(F)F)c1Br`, the concentration at half-maximal activity (AC50) in test [1] is 0.17 µM (active); in [2], 0.802 µM (active); in test [4] it was 20 µM (active). Besides, the outcome was “inactive” with Decorin, DCN (gene 1634) and “inactive” in test [3].
For `Nc1ccc([N+](=O)[O-])cc1Cl`, the outcome in test [1] was “inactive”; with Decorin, DCN (gene 1634), “inactive”; in [2], “inactive”; in [3], “inactive”; in test [4], “inactive”.
Consider `N#Cc1cc([N+](=O)[O-])ccc1N`, for which the outcome in test [1] was “inactive”; in the test with Decorin, DCN (gene 1634), “inactive”; in [2], “inactive”; in [3] it was “inactive”; in test [4] it was “inactive”.
Turning to `OCC(F)(F)OC(F)(F)C(F)(F)OC(F)(F)CO`, the outcome in test [5] was “inactive”; in test [1], “inactive”; in the test with Decorin, DCN (gene 1634), “inactive”; in test [2] it was “inactive”; in [3] it was “inactive”; in [4], “inactive”. The outcome in [6], in [7], in test [8] and in test [9] was inactive.
`CCOP(=S)(OCC)SCS(=O)(=O)CC`: the outcome in test [1] is “inactive”; with Decorin, DCN (gene 1634), “inactive”; in test [2], “inactive”; in test [3], “inactive”; in [4] it was “inactive”.
With `CCCCC(CC)COP(=O)(Oc1ccccc1)Oc1ccccc1` (stereo not given), the AC50 is 0.145 µM (active) in [1]; 5.87 µM (active) with Decorin, DCN (gene 1634); 8.43 µM (active) in [2]; 5.32 µM (active) in [3]; 6.48 µM (active) in test [4].
Take `NC(=O)C(F)(F)C(F)(F)F`: the outcome in test [5] is “inactive”; in test [1], “inactive”; with Decorin, DCN (gene 1634), “inactive”; in [2], “inactive”; in [3] it was “inactive”; in test [4], “inactive”. Moreover, the outcome in [6], in [7], in [8] and in [9] was inactive.
For `COC(=O)C(F)(F)C(F)(F)OC(F)(C(F)(F)F)C(F)(F)OC(F)=C(F)F` (stereo not given), the outcome is “inactive” in test [5]; “inactive” in [1]; “inactive” with Decorin, DCN (gene 1634); “inactive” in test [2]; “inactive” in test [3]; “inactive” in [4]. Besides, the outcome in test [6], in [7], in test [8] and in test [9] was inactive. Moreover, the concentration at half-maximal activity (AC50) in test [1] was 1.29 µM (active).
Take `Cc1ccc2c(c1N)C(=O)c1ccccc1C2=O`: the outcome is “inactive” in [1]; “inactive” with Decorin, DCN (gene 1634); “inactive” in [2]; “inactive” in test [3]; “inactive” in test [4].
Turning to `C=CC(=O)OCC(F)(F)C(F)F`, the AC50 in test [5] was 13.9 µM (active) and 22.8 µM (active); in test [2] it was 41.2 µM (active); in [3], 44 µM (active); in [4], 47.6 µM (active); in test [7], 30 µM (active) and 29.3 µM (active). Besides, the outcome is “inactive” in [1]; “inactive” with Decorin, DCN (gene 1634); “inactive” in test [2]; “inactive” in [3]; “inactive” in test [4]; “inactive” in [6]. Moreover, the outcome in test [8] and in test [9] was inactive.
Consider `ClC(Cl)=C(c1ccc(Cl)cc1)c1ccccc1Cl`, for which the concentration at half-maximal activity (AC50) is 9.75 µM (active) in [1]; 9.47 µM (active) with Decorin, DCN (gene 1634); 6.71 µM (active) in test [2]; 9.59 µM (active) in test [3]; 5.76 µM (active) in test [4].
Consider `CCOP(=S)(NC(C)C)Oc1ccccc1C(=O)OC(C)C` (stereo not given), for which the outcome in test [1] was “inactive”; with Decorin, DCN (gene 1634), “inactive”; in test [2] it was “inactive”; in test [3], “inactive”; in test [4], “inactive”.
As to `OCC(F)(F)OC(F)(F)C(F)(F)OC(F)(F)C(F)(F)OC(F)(F)CO`, the concentration at half-maximal activity (AC50) in [5] was 26.9 µM (active); in test [7] it was 30 µM (active) and 24 µM (active). Further, the outcome was “inactive” in [5]; “inactive” in [1]; “inactive” with Decorin, DCN (gene 1634); “inactive” in test [2]; “inactive” in test [3]; “inactive” in test [4]. Further, the result in test [6], in test [8] and in [9] was inactive.
For the compound `CCOP(=S)(OCC)SCSc1ccc(Cl)cc1`, the outcome was “inactive” in test [1]; “inactive” with Decorin, DCN (gene 1634); “inactive” in test [2]; “inactive” in test [4]. For the same compound, the AC50 in test [3] is 30.1 µM (active).
For `COP(=O)(O)OC`, the outcome is “inactive” in test [1]; “inactive” with Decorin, DCN (gene 1634); “inactive” in test [2]; “inactive” in test [3]; “inactive” in test [4].
For `O=C(O)C(F)(OC(F)(F)C(F)(F)C(F)(F)F)C(F)(F)F` (stereo not given), the outcome in test [5] is “inactive”; in test [1], “inactive”; in the test with Decorin, DCN (gene 1634), “inactive”; in test [2], “inactive”; in test [3] it was “inactive”; in test [4], “inactive”. For the same compound, the outcome in test [6], in [7], in [8] and in [9] was inactive.
As for `CCCCOCCOP(=O)(OCCOCCCC)OCCOCCCC`, the outcome in test [1] is “inactive”; with Decorin, DCN (gene 1634), “inactive”; in test [2] it was “inactive”; in test [3], “inactive”; in [4], “inactive”.
As for `COP(N)(=S)OC`, the outcome in test [1] is “inactive”; in the test with Decorin, DCN (gene 1634), “inactive”; in [2] it was “inactive”; in [3], “inactive”; in test [4], “inactive”.
In the case of `C=CC(=O)OCC(CC)(COC(=O)C=C)COC(=O)C=C`, the half-maximal activity concentration (AC50) was 5.17 µM (active) in test [1]; 3.09 µM (active) with Decorin, DCN (gene 1634); 2.91 µM (active) in [2]; 3.88 µM (active) in test [3]; 9.61 µM (active) in test [4].
